# Results taken from PubChem BioAssay (NCATS).
# Inconclusive results are not listed. Active and inactive are the calls of the source. The call rests on the fitted dose curve; in most records, active means well fitted cell-killing curve with a large enough effect; inconclusive means small, poorly fitted or top-dose-only effect; inactive means flat fitted curve, though single readings scatter.
# Test: KB-8-5-11 Cancer Cell Toxicity qHTS against the NCATS CANVASS Library (AID 1347364); further: nearly all actives have a fitted effect of over 75% in size
# Conditions: KB-8-5-11 MDR cells viability, CellTiter-Glo, 72 h; series mostly up to 46.1 µM; activity change, negative = toxicity: at the top concentration
# Text: Natural products and their derivatives continue to be wellsprings of nascent therapeutic potential. However, many laboratories have limited resources for biological evaluation, leaving their previously isolated or synthesized compounds largely or completely untested. To address this issue, the Canvass library of natural products was assembled (https://tripod.nih.gov/canvass), in collaboration with academic and industry researchers, for quantitative high-throughput screening (qHTS) across a diverse set of cell-based and biochemical assays. The pure (>85% purity by liquid chromatography/mass spectrometry [LC/MS]) Canvass library of 346 natural products were submitted by 45 academic laboratories and companies around the world. We collected pure natural products to circumvent deconvolution and structure elucidation due to time and resource limitations. The library was formatted into 1536-well plates and evaluated in 50 qHTS (in an 11-pnt concentration series) bioassays with broad scope of disease-relevant mechanisms. The resulting data set from 50 different assays was then systematically analyzed to identify overall trends and specific natural products with interesting biological activities. Reported herein are the results of each individual qHTS and their corresponding assay protocol. […] National Center for Advancing Translational Sciences (NCATS), Rockville, MD National Institute of Health (NIH), Bethesda, Maryland
# Cancer Cell Toxicity qHTS protocol 1. In a 1536 well, tissue culture treated white solid bottom plates (Corning 7494), 5 uL of KB-8-5-11 cell solution (final concentration of 500 cells / well) was dispensed using the Multidrop Combi dispenser (Thermo Fisher Scientific) into columns 3-48, rows 1-32. DMEM + 10% FBS + 100 U/mL penicillin / 100ug/mL streptomycin media solution was dispensed into column 1-2, row 1-32 also using the Multidrop Combi dispenser. For follow-up confirmation, KB 8-5-11 was also plated in medium supplemented with 1uM tariquidar. 2. Control and Compounds were pin transferred (~23nL volume) to the assay plates via Wako Pin-tool (Wako Automation, Richmond VA) equipped with a 1536 pin head. The compounds were transferred to columns 5-48 resulting in a final concentration ranging from 0.17 nM to 103 uM. Dose response titration of Bortezomib was pin transferred into column 3, rows 1-32 (2mM; 1:2 dilution; 16 points; n = 2) resulting to a final concentration range of 0.3nM - 9.2uM. 3. The assay plates were further incubated in the at 37C, 5% CO2, 95% Rh for 72 hr. 4. After incubation, 2.5uL of CellTiter-Glo reagent (Promega) was added to the assay plates (column 1-48, rows 1-32) using the Multidrop Combi dispenser. 5. The assay plates were incubated at room temperature for 10 minutes. 6. Luminescence signal was acquired via the ViewLux plate reader (PerkinElmer) using a clear emission filter, 1 sec exposure, and 1x binning settings.
# On the % scale 0 is the no-effect control and ±100 the full control effect; potency means the concentration at half of the fitted maximal effect.
Compound,outcome,"activity change, negative = toxicity",Potency
CO[C@@H](/C=C/CC/C=C/C(=O)O)[C@@H](O)[C@H](C)[C@@H](O)/C(C)=C/[C@H](C)C(=O)CCCC1CC(=O)NC(=O)C1,inactive,,
C[C@]12CC(O)C3[C@@H](CCC4C[C@@H](O)CC[C@@]43CO)[C@@]1(O)CCC2C1=CC(=O)OC1 (stereo not given in full),,7.53% (inactive),
CO[C@@H](/C=C/CC/C=C/C(=O)O)[C@@H](O)[C@H](C)/C=C(\C)[C@@H](O)[C@H](C)C(=O)CCCC1CC(=O)NC(=O)C1,inactive,,
COc1ccc2c(c1)[nH]c1c(C)nccc12,,,38.2 µM (active)
COc1ccc(C23Oc4cc(OC)cc(OC)c4[C@](O)([C@H](c4ccccc4)C2C(=O)NCCCCNC(=O)c2ccccc2)[C@@H]3O)cc1 (stereo not given in full),,7.2% (inactive),
CC(=O)N[C@H]1CCN2CCC[C@H]12,,4.42% [at 103 µM] (inactive),
CNCCc1c[nH]c2ccccc12,,-5.32% (inactive),
CCC(=O)CCCCC[C@@H]1NC(=O)[C@H]2CCCCN2C(=O)[C@H]([C@@H](C)CC)NC(=O)[C@H](Cc2cn(OC)c3ccccc23)NC1=O,,,13.2 µM (active)
CCCC[C@@H]1CC[C@H]2CCCC(CCC)N12 (stereo not given in full),,-0.242% (inactive),
CC1=CC(=O)C2=C(C)C[C@H](O)[C@@H]3[C@H](OC(=O)[C@@H]3C)[C@@H]12,inactive,,
CC=C1CN(C=O)[C@H]2C[C@@H]1[C@@H](C(=O)OC)[C@@]13CCOC21Nc1ccccc13 (stereo not given in full),,-20.4% (inactive),
CN(C)Cc1c[nH]c2ccccc12,,-0.848% (inactive),
C/C=C1/CN2CC[C@]34C(=Nc5ccccc53)[C@@H]2C[C@@H]1[C@H]4C(=O)OC,,0.746% [at 91.4 µM] (inactive),
CNCCc1ccc(O)cc1,inactive,,
CN1C(=O)[C@]23CC4C(C)(C)[C@@]5(C[C@@]41CN2CC[C@@]3(C)O)C(=O)Nc1c5ccc2c1OC=CC(C)(C)O2 (stereo not given in full),,-16.8% (inactive),
CCN1C[C@]2(C)CC[C@H](O)[C@]34C1C(C[C@H]23)[C@@]12CC[C@H](CC14)[C@](O)(COC(=O)c1ccc(OC)c(OC)c1)[C@H]2O (stereo not given in full),,-20.1% (inactive),
O=C(c1ccccc1O)c1[nH]c(Cl)c(Cl)c1-n1c(C(=O)c2ccccc2O)cc(Cl)c1Cl,,,2.64 µM (active)
NCCc1ccccc1,,5.36% (inactive),
C[C@@H]1CC[C@@H](c2ccoc2)N2C[C@@]3(CC[C@@H]12)CS[C@@]1(CC[C@H]2[C@H](C)CC[C@@H](c4ccoc4)N2[C@@H]1O)C3,,,8.33 µM (active)
CCN1C[C@]2(C)CC[C@@H](O)[C@]34C1[C@H](C[C@H]23)C12CCC(CC14)[C@](O)(CO)[C@H]2O (stereo not given in full),inactive,,
CO[C@H](c1ccccc1)[C@H]1NC(=O)C(C)NC(=O)C(C[C@@H](C)CO)N(C)C(=O)[C@@H](C(O)c2cn(C(C)(C)C3CO3)c3ccccc23)NC(=O)C(C(C)C=C(C)C)NC(=O)C(CC(C)C)N(C)C(=O)C(C(C)C)NC1=O (stereo not given in full),,-0.339% [at 27.5 µM] (inactive),
CCC[C@H]1CC[C@H]2[C@H](C)CCC[C@H]2N1,,-10.5% (inactive),
COC(=O)C1=C2Nc3ccccc3[C@@]23CCN2CC(C(C)=O)C1C[C@H]23 (stereo not given in full),,-8.84% (inactive),
CC1=CC2CC[C@@H]3[C@@H](C)C[C@H](C)[C@@H](C1)N23 (stereo not given in full),inactive,,
CC[C@@H]1CN2CC[C@@]3(O)C(=Nc4cccc(OC)c43)[C@@H]2C[C@@H]1/C(=C\OC)C(=O)OC,inactive,,
CC[N@@+]1([O-])C[C@]2(C)CC[C@@H](O)[C@@]34C5C[C@H]6CC[C@@]5(C(C[C@H]23)C41)[C@H](O)[C@@]6(O)CO (stereo not given in full),inactive,,
c1ccc2c3c([nH]c2c1)CNCC3,,-8% (inactive),
COc1ccc2c3c([nH]c2c1)C(C)=NCC3,inactive,,
CNCCc1ccccc1,inactive,,
C=C1[C@@H](C)[C@H]2[C@H](Cc3ccccc3)NC(=O)[C@]23OC(=O)/C=C/[C@H](O)CCC[C@@H](C)C/C=C/[C@H]3[C@@H]1O,,,9.35 µM (active)
